Measured values: the supplement of paper PMC10849652
The full data set covers some 7,900 targets. This sample favours those with a hit. About 0.6% of all pairs of compound and target were hits.

Tests used:
Assay in all cases: log2 fold change, soluble protein after heating vs DMSO (PISA); higher = thermal stabilisation; K562 cells, 10 uM, 30 min; active = over 0.2 and 3.5 SD of the protein, either way, in both replicates (recomputed)
[1] = compound: C1=CC=C(C=C1)[C@H](COC2=CC3=C(C=C2)NC(=O)N3)NC(=O)C4=CC=CN(C4=O)CC5=CC(=C(C=C5)F)F
Method in brief: (§1)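 K562 cells (2×10^6 cells/mL) were treated with 10 μM compound for 30 min, and aliquots were heated for 3 min over 48°C-58°C. Pooled aliquots were extracted in PBS with 0.5% NP-40 at 4°C, and the supernatant after 21,000xg for 90 min was measured by TMTpro 16plex LC-MS/MS with channel sums equalised. Reported thermal stability, relative to control samples and from duplicates, is a log2 fold change.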

[2] = compound: CC1=C(SC2=C1C(=N[C@H](C3=NN=C(N32)C)CC(=O)N)C4=CC=C(C=C4)Cl)C
Method in brief: as §1

[3] = compound: CC1=C2C(=CC=C1)N=C(N(C2=O)C3=CC=CC=C3C)CN4C=NC5=C(N=CN=C54)N
Method in brief: as §1

[4] = compound: Cc1sc2c(c1C)C(c1ccc(Cl)cc1)=N[C@@H](CC(=O)OC(C)(C)C)c1nnc(C)n1-2
Method in brief: as §1

[5] = compound: c1ccc([C@@H]2C[C@H]2NC2CCNCC2)cc1
Method in brief: as §1

Measured: log2 fold change

ACSL5 isoform 3 (UniProt Q9ULC5)
inactive: [1] -0.024 | [2] 0.043 | [3] 0.101 | [4] 0.057 | [5] -0.178

AGPAT1 (UniProt Q99943)
inactive: [1] -0.006 | [2] 0.075 | [3] 0.103 | [4] -0.032 | [5] 0.023

ADD2 (UniProt P35612)
inactive: [1] 0.005 | [2] 0.044 | [3] 0.014 | [4] -0.024 | [5] 0.016

ACSL1 (UniProt P33121)
inactive: [1] -0.019 | [2] 0.043 | [3] 0.064 | [4] 0.001 | [5] -0.03

ADAM15 (UniProt Q13444)
inactive: [1] -0.041 | [2] 0.059 | [3] 0.096 | [4] 0.08 | [5] 0

BSCL2 isoform 4 (UniProt Q96G97)
inactive: [1] -0.07 | [2] 0.106 | [3] -0.084 | [4] 0.027 | [5] -0.127

BAP1 (UniProt Q92560)
inactive: [1] -0.226 | [2] -0.123 | [3] -0.156 | [4] 0.066 | [5] -0.037

ATAD3A isoform 2 (UniProt Q9NVI7)
Sequence of UniProt Q9NVI7 (Q9NVI7 whole entry, looked up): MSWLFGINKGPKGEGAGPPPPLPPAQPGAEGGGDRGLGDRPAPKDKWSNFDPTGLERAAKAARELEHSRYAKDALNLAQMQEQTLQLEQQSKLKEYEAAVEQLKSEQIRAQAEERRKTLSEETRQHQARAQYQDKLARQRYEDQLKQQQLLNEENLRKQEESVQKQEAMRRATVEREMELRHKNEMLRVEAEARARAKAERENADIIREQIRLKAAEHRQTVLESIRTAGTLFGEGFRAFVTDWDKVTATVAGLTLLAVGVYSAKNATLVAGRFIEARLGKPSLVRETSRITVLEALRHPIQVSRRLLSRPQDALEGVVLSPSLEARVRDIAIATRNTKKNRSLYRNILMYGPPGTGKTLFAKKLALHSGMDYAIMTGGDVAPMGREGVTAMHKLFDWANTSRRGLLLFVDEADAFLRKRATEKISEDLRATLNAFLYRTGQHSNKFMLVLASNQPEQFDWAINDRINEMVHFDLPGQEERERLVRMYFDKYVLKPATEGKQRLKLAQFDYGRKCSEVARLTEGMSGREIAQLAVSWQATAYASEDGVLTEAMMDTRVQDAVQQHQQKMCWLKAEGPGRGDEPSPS
inactive: [1] -0.019 | [2] -0.037 | [3] -0.052 | [4] 0.08 | [5] 0.054

ADRM1 (UniProt Q16186)
inactive: [1] 0.007 | [2] -0.062 | [3] -0.001 | [4] -0.019 | [5] -0.01

ACIN1 (UniProt Q9UKV3)
Sequence of UniProt Q9UKV3 (Q9UKV3 whole entry, looked up): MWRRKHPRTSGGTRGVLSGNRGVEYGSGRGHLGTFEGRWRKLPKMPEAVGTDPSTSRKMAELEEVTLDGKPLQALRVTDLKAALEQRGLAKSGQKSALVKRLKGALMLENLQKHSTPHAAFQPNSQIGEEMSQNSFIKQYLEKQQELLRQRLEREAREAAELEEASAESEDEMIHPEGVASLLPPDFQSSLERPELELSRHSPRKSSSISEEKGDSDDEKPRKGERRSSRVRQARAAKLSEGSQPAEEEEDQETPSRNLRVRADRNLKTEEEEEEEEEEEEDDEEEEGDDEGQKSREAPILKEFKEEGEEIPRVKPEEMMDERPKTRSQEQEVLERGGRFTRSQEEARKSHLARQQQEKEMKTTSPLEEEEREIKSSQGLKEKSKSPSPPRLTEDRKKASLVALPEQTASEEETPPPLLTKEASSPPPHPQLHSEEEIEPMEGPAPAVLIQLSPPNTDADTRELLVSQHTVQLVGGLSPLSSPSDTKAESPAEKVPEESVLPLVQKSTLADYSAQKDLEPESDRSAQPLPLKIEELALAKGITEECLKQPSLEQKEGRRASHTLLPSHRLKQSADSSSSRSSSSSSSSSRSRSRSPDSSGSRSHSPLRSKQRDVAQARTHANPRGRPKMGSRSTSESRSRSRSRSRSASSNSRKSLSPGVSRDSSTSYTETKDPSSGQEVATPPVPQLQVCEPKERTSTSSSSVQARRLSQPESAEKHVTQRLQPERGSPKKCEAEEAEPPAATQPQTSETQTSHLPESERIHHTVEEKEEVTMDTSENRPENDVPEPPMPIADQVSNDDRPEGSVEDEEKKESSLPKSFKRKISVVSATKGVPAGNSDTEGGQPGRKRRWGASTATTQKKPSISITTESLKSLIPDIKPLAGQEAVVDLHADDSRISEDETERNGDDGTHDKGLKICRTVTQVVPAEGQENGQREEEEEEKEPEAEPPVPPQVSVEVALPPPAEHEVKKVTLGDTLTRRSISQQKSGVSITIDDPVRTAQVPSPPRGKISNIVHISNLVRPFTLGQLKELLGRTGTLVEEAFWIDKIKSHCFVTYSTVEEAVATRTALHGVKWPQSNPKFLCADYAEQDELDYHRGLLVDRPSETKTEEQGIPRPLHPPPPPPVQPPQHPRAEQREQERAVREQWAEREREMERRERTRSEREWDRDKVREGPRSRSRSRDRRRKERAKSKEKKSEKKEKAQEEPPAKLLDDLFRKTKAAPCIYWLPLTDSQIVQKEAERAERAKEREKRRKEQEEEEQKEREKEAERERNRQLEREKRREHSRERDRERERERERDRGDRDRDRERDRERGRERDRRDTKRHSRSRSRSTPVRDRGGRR
inactive: [1] 0.003 | [2] 0.095 | [3] 0.038 | [4] 0.023 | [5] -0.018

AP2A1 (UniProt O95782)
inactive: [1] -0.001 | [2] -0.021 | [3] -0.028 | [4] 0.047 | [5] -0.005

ANP32E (UniProt Q9BTT0)
inactive: [1] -0.092 | [2] -0.037 | [3] 0.14 | [4] -0.012 | [5] 0.075

BRIX1 (UniProt Q8TDN6)
inactive: [1] 0.093 | [2] -0.349 | [3] -0.242 | [4] 0.244 | [5] -0.007

ATP12A isoform 2 (UniProt P54707)
inactive: [1] -0.027 | [2] 0.062 | [3] 0.052 | [4] -0.044 | [5] -0.043

ABCA3 (UniProt Q99758)
inactive: [1] 0.239 | [2] 0.002 | [3] -0.05 | [4] 0.02 | [5] -0.035

ATL2 (UniProt Q8NHH9)
inactive: [1] -0.019 | [2] 0.05 | [3] 0.091 | [4] -0.012 | [5] -0.077

ANK2 (UniProt Q01484)
inactive: [1] -0.019 | [2] 0.058 | [3] 0.071 | [4] 0.159 | [5] 0.02

ACAP2 (UniProt Q15057)
inactive: [1] -0.009 | [2] -0.001 | [3] 0.132 | [4] 0.01 | [5] 0.011

BCLAF1 (UniProt Q9NYF8)
inactive: [1] 0.031 | [2] 0.027 | [3] -0.118 | [4] -0.013 | [5] 0.047

ALDH2 (UniProt P05091)
inactive: [1] 0.009 | [2] 0.065 | [3] 0.032 | [4] -0.043 | [5] -0.001

ATP6V0A2 (UniProt Q9Y487)
inactive: [1] 0.018 | [2] -0.044 | [3] -0.007 | [4] -0.059 | [5] -0.014

AURKA (UniProt O14965)
inactive: [1] 0 | [2] 0.148 | [3] 0.018 | [4] 0.009 | [5] -0.038

ABITRAM (UniProt Q9NX38)
Sequence of UniProt Q9NX38 (Q9NX38 whole entry, looked up): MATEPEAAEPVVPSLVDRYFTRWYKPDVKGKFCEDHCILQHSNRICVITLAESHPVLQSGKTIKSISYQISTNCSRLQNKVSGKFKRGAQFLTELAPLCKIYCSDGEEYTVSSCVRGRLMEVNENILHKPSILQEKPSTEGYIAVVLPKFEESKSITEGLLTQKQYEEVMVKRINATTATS
inactive: [1] -0.037 | [2] 0.145 | [3] 0.032 | [4] -0.044 | [5] -0.016

ATP5ME (UniProt P56385)
inactive: [1] 0.028 | [2] 0.117 | [3] 0.007 | [4] -0.072 | [5] 0.014

ABHD16A (UniProt O95870)
inactive: [1] -0.005 | [2] 0.011 | [3] 0.026 | [4] 0.066 | [5] -0.088

ARL6IP6 (UniProt Q8N6S5)
inactive: [1] -0.003 | [2] 0.113 | [3] 0.08 | [4] 0.164 | [5] 0.118

BMP2K (UniProt Q9NSY1)
inactive: [1] 0.015 | [2] 0 | [3] -0.018 | [4] 0.035 | [5] -0.001

BUB1B isoform 3 (UniProt O60566)
inactive: [1] -0.077 | [2] -0.004 | [3] 0.1 | [4] 0.01 | [5] -0.002

ANXA5 (UniProt P08758)
inactive: [1] -0.036 | [2] 0.04 | [3] 0.024 | [4] 0.021 | [5] -0.022

BCL9L (UniProt Q86UU0)
inactive: [1] 0.001 | [2] -0.028 | [3] 0.019 | [4] 0.051 | [5] 0.05

APPL1 (UniProt Q9UKG1)
inactive: [1] -0.027 | [2] 0.122 | [3] 0.086 | [4] -0.025 | [5] -0.049

ARHGAP25 isoform 4 (UniProt P42331)
inactive: [1] -0.181 | [2] -0.171 | [3] -0.173 | [4] -0.018 | [5] 0.109

ARFGAP1 (UniProt Q8N6T3)
inactive: [1] 0.033 | [2] 0.077 | [3] 0.074 | [4] -0.064 | [5] -0.034

AKT1 (UniProt P31749)
inactive: [1] -0.068 | [2] 0.018 | [3] 0.034 | [4] 0.042 | [5] -0.072

AHSA1 (UniProt O95433)
inactive: [1] -0.035 | [2] 0.063 | [3] 0.015 | [4] -0.024 | [5] -0.003

BST2 (UniProt Q10589)
inactive: [1] 0.056 | [2] 0.019 | [3] -0.012 | [4] 0.068 | [5] 0.055

ATP6V1F isoform 2 (UniProt Q16864)
Sequence of UniProt Q16864 (Q16864 whole entry, looked up): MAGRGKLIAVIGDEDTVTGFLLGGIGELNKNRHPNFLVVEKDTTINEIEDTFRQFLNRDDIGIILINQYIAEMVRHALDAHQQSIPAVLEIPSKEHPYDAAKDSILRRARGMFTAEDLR
inactive: [1] 0.015 | [2] -0.144 | [3] -0.138 | [4] -0.126 | [5] 0.02

ACP2 (UniProt P11117)
inactive: [1] 0.027 | [2] -0.023 | [3] 0.008 | [4] -0.023 | [5] 0.024

ASH2L (UniProt Q9UBL3)
inactive: [1] 0.016 | [2] -0.013 | [3] 0.081 | [4] -0.031 | [5] 0.005

APH1A (UniProt Q96BI3)
inactive: [1] -0.015 | [2] 0.009 | [3] -0.21 | [4] -0.08 | [5] -0.153

APOH (UniProt P02749)
inactive: [1] -0.265 | [2] -0.106 | [3] 0.073 | [4] -0.051 | [5] 0.199

ARL6IP4 (UniProt Q66PJ3)
inactive: [1] 0.036 | [2] 0.027 | [3] 0.009 | [4] -0.016 | [5] -0.011

ATAD3B (UniProt Q5T9A4)
inactive: [1] -0.02 | [2] -0.023 | [3] -0.055 | [4] 0.123 | [5] 0.025

ATP2A3 isoform 2 (UniProt Q93084)
inactive: [1] -0.01 | [2] 0.035 | [3] 0.036 | [4] -0.002 | [5] 0.01

BTBD6 (UniProt Q96KE9)
inactive: [1] 0.12 | [2] 0.073 | [3] 0.04 | [4] -0.117 | [5] -0.099

ATR (UniProt Q13535)
Sequence of UniProt Q13535 (Q13535 whole entry, looked up): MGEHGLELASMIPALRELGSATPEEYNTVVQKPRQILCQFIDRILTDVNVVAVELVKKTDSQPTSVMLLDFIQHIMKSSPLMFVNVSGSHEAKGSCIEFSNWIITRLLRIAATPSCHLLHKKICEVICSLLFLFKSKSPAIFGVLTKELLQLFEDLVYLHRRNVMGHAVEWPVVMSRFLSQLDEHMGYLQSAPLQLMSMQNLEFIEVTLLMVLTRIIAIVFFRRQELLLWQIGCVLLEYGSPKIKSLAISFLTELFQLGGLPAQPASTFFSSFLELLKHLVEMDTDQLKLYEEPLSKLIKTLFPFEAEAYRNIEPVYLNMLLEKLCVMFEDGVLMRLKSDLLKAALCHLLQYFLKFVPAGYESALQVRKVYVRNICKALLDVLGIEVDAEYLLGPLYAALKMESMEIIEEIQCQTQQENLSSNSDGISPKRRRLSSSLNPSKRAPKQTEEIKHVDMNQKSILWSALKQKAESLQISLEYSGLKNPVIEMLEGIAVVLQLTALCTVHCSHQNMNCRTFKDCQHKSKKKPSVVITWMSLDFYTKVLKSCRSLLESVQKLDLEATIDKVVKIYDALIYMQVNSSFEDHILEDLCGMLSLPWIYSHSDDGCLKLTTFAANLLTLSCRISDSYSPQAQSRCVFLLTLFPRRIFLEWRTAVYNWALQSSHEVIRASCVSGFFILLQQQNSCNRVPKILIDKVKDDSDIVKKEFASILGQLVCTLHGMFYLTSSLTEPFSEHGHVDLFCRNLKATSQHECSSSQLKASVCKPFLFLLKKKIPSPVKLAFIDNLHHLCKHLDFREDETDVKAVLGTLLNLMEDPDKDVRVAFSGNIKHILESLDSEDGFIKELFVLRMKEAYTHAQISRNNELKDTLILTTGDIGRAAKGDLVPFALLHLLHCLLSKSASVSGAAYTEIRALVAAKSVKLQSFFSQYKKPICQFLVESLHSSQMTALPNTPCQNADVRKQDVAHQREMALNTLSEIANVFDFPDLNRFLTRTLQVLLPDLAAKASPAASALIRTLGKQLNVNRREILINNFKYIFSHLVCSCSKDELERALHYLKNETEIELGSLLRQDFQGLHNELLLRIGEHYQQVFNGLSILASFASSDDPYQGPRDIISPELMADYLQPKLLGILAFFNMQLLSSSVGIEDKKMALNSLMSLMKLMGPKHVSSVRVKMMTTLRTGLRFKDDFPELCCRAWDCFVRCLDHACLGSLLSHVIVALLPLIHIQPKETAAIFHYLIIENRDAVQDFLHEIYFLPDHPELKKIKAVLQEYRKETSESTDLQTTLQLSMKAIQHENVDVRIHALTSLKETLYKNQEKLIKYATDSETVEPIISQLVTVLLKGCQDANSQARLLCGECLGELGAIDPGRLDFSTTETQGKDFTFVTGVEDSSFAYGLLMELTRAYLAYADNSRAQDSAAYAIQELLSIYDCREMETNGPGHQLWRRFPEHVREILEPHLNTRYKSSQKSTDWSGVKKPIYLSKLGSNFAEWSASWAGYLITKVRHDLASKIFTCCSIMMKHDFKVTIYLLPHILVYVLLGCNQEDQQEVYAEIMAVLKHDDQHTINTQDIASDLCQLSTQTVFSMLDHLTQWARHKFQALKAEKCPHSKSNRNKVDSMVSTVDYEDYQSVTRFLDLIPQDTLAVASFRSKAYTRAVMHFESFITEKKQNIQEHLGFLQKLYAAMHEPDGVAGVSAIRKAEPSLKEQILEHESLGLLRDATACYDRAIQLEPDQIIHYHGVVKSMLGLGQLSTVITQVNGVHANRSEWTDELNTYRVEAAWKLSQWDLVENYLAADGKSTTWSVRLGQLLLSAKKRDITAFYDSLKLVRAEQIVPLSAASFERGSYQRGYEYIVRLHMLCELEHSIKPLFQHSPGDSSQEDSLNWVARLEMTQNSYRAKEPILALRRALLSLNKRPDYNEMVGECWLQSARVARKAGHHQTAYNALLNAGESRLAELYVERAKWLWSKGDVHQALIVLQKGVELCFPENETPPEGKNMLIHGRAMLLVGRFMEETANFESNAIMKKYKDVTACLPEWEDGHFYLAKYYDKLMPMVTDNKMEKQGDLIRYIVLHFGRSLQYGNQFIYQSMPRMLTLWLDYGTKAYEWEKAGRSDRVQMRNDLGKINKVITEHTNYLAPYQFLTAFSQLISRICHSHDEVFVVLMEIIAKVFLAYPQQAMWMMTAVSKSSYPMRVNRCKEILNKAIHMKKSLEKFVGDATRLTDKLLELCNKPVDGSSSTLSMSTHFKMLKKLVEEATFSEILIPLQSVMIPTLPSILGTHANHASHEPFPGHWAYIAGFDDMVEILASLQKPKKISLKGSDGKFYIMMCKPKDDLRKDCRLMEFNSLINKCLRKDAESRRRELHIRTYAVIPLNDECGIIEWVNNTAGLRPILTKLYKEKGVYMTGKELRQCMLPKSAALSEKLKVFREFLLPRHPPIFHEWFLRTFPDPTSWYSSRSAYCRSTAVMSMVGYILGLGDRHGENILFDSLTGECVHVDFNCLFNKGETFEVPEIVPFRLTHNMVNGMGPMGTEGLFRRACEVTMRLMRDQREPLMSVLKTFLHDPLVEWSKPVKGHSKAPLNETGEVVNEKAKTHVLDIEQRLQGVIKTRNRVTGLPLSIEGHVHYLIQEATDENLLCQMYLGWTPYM
inactive: [1] -0.045 | [2] 0.025 | [3] 0.107 | [4] -0.022 | [5] -0.079

APLP2 (UniProt Q06481)
inactive: [1] 0.003 | [2] -0.003 | [3] 0 | [4] 0.036 | [5] 0.038

BYSL (UniProt Q13895)
inactive: [1] 0.001 | [2] -0.085 | [3] -0.09 | [4] 0.02 | [5] -0.042

ARHGAP4 isoform 2 (UniProt P98171)
inactive: [1] 0.211 | [2] -0.101 | [3] -0.069 | [4] -0.122 | [5] 0.008

BRD8 (UniProt Q9H0E9)
inactive: [1] 0.027 | [2] -0.009 | [3] 0.023 | [4] 0.009 | [5] 0.021

ACTR1B (UniProt P42025)
inactive: [1] -0.049 | [2] 0.105 | [3] 0.034 | [4] 0.028 | [5] -0.029

ACP1 (UniProt P24666)
Sequence of UniProt P24666 (P24666 whole entry, looked up): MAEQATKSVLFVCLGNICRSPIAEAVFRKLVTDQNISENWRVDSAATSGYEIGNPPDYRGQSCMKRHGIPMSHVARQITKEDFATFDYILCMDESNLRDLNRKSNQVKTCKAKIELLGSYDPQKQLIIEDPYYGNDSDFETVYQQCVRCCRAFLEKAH
inactive: [1] -0.058 | [2] -0.026 | [3] 0.184 | [4] -0.041 | [5] -0.416

ASS1 (UniProt P00966)
inactive: [1] -0.099 | [2] -0.036 | [3] 0.032 | [4] -0.141 | [5] -0.146
